Source: article PMC7862700, “An all-to-all approach to the identification of sequence-specific readers for epigenetic DNA modifications on cytosine”

What was measured:
Test in all cases: DAPPL (digital affinity profiling via proximity ligation, sequencing); 10 mM Tris-HCl pH 7.5, 50 mM NaCl, 1 mM DTT, 4% glycerol, room temperature, 30 min; GST-TFs on glutathione beads, 16-mer random dsDNA library, 0.1% formaldehyde crosslink after washing; high values mean tight binding
Settings in all cases: protein: recombinant; tags: N-terminal GST; dsDNA, one strand shown
[1] = target: T1, FLI1 (Homo sapiens, UniProt Q01543 1-452)
T1 sequence: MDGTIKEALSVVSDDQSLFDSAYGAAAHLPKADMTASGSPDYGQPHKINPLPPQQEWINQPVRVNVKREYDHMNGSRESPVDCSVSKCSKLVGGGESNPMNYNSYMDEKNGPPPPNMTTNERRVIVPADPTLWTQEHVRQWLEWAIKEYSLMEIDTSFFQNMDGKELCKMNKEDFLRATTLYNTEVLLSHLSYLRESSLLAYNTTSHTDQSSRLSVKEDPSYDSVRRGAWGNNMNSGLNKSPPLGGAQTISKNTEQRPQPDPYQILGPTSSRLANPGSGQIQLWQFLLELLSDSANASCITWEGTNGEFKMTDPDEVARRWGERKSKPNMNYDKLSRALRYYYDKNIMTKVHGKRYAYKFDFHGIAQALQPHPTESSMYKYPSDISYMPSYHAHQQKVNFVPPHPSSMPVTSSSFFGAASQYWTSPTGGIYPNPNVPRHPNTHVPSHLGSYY
Method in brief: (§1)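 Human transcription factors fused to GST were expressed in yeast, captured on glutathione beads, given DNA barcodes and pooled with a GST-only negative control. Pools were incubated with 200 nmole of a 16-mer random double-stranded DNA library in Tris/NaCl/DTT/glycerol buffer at room temperature for 30 min. They were then washed, crosslinked with 0.1% formaldehyde, proximity-ligated (BsaI/T4 ligase, 1 h, 37 °C), PCR-amplified and sequenced on an Illumina NextSeq500. Binding signal is each 6-mer's read frequency for a factor divided by its frequency for the GST control.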

[2] = target: T2, GABPA (Homo sapiens, UniProt Q06546 1-454)
T2 sequence: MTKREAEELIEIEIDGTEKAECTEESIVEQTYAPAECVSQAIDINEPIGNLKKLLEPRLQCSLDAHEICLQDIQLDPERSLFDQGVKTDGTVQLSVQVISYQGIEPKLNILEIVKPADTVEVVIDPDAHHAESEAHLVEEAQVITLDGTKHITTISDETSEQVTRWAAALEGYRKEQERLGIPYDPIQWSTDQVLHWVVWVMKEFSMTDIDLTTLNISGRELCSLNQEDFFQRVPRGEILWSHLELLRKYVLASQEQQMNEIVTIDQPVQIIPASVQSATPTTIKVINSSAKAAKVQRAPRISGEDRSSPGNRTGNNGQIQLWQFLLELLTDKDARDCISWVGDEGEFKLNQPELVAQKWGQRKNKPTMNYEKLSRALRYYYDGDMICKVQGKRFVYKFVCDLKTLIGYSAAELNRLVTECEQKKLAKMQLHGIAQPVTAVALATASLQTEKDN
Method in brief: as §1

[3] = target: ELF1 (Homo sapiens, UniProt P32519 1-619)
Chain of ELF1 (P32519 whole entry): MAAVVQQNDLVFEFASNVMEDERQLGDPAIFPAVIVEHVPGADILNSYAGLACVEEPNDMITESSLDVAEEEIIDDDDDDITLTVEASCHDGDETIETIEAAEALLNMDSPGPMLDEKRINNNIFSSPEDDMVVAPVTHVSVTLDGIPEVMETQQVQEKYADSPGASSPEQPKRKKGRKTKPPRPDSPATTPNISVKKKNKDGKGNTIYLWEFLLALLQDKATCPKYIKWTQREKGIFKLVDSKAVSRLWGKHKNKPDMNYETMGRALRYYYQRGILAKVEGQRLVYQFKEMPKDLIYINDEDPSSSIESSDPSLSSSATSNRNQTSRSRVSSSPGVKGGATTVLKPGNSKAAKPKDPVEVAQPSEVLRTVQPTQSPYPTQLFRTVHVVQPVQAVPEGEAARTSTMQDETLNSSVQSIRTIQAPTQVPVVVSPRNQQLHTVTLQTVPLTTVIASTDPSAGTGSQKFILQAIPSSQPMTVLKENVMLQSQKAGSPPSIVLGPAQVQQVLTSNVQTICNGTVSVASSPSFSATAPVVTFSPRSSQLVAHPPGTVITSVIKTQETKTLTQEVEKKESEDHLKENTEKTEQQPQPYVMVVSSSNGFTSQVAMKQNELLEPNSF
Method in brief: as §1

[4] = target: SPIB (Homo sapiens, UniProt Q01892 1-262)
Chain of SPIB (Q01892 whole entry): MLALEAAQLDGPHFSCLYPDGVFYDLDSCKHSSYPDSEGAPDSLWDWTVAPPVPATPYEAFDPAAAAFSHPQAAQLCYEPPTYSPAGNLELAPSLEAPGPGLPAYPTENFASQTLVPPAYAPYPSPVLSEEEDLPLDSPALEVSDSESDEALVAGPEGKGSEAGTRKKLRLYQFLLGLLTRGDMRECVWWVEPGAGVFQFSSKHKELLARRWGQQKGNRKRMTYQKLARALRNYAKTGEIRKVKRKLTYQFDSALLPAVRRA
Method in brief: as §1

[5] = target: T3, ELK3 (Homo sapiens, UniProt P41970 1-407)
T3 sequence: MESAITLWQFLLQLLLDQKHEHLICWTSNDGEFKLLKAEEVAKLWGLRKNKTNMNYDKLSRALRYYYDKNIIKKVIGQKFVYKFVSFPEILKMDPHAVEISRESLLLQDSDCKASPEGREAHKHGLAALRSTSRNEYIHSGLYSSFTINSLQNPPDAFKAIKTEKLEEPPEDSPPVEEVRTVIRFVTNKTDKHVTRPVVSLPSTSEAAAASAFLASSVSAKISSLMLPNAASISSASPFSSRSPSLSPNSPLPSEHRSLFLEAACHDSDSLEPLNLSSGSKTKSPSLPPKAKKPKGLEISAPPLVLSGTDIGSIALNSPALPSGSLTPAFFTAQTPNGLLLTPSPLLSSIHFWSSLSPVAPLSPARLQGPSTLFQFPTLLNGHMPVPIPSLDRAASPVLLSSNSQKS
Method in brief: as §1

[6] = target: T4, SPIC (Homo sapiens, UniProt Q8N5J4 1-248)
T4 sequence: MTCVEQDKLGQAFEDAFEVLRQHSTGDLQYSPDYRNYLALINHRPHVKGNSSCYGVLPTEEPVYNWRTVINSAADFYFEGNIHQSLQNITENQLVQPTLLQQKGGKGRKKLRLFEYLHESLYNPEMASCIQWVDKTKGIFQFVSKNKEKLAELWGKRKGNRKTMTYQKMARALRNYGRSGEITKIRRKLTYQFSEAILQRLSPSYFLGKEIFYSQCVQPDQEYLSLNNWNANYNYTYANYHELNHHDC
Method in brief: as §1

[7] = target: T5, ETV2 (Homo sapiens, UniProt O00321 1-342)
T5 sequence: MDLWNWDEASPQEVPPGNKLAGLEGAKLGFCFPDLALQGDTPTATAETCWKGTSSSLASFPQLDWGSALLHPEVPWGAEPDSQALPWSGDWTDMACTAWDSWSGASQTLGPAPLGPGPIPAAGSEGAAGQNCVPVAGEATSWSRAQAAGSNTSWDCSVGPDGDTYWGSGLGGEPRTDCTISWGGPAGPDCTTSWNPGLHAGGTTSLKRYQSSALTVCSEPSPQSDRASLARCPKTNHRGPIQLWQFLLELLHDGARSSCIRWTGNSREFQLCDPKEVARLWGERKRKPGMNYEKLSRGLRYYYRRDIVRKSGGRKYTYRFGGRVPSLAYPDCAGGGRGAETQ
Method in brief: as §1

[8] = target: ETV1 (Homo sapiens, UniProt P50549 1-477)
Chain of ETV1 (P50549 whole entry): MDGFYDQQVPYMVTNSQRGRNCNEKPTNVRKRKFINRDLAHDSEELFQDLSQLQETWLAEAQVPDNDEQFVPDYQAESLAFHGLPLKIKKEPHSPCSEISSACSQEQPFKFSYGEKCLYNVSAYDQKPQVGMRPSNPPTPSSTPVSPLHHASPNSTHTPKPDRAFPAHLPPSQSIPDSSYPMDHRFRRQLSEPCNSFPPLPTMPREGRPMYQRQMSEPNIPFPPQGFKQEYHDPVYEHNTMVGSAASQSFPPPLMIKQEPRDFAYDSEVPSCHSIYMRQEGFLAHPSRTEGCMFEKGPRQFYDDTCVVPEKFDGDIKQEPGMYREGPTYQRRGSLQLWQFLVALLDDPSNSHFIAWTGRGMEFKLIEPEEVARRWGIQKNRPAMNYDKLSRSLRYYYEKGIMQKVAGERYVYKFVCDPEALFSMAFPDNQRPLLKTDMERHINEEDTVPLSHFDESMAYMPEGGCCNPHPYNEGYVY
Method in brief: as §1

[9] = target: T6, ERF (Homo sapiens, UniProt P50548 1-548)
T6 sequence: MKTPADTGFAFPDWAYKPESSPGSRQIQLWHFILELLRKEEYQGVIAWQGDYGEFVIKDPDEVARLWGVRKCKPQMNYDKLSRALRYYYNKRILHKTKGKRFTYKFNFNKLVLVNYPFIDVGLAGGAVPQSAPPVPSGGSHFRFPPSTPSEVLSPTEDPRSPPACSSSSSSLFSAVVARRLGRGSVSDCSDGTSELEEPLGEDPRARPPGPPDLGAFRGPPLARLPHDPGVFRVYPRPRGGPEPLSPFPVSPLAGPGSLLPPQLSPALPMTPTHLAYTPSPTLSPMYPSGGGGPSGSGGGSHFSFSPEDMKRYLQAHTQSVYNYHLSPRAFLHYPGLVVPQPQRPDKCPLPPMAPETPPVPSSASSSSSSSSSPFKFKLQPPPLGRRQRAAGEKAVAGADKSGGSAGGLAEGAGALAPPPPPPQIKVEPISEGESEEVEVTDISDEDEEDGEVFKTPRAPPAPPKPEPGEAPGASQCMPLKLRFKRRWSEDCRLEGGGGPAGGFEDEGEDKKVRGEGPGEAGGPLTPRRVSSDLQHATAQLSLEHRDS
Method in brief: as §1

[10] = target: T7, ETV3L (Homo sapiens, UniProt Q6ZN32 1-361)
T7 sequence: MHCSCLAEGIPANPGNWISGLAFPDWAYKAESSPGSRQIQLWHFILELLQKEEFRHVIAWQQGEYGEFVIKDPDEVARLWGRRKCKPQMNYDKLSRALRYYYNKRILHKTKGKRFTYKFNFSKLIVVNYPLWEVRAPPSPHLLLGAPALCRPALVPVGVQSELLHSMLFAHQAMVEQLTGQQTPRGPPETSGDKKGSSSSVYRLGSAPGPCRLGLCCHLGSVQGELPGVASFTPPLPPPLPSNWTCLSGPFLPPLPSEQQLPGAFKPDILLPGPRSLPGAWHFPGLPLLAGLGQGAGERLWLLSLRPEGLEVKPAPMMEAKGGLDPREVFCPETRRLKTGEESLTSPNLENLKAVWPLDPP
Method in brief: as §1

[11] = target: T8, ETS2 (Homo sapiens, UniProt P15036 1-469)
T8 sequence: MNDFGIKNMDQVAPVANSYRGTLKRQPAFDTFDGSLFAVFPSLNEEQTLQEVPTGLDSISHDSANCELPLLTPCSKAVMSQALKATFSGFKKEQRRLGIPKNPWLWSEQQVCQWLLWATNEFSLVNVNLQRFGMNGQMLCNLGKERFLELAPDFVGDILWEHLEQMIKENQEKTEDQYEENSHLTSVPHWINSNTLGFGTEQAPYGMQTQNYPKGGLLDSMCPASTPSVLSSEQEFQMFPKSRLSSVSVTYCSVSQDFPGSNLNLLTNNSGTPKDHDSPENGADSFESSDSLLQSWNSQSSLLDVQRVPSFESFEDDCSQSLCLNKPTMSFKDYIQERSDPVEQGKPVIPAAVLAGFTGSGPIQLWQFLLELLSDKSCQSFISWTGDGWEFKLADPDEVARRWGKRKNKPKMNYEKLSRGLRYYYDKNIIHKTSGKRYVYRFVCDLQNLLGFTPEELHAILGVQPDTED
Method in brief: as §1

[12] = target: T9, ETV3 (Homo sapiens, UniProt P41162-2 1-143)
T9 sequence: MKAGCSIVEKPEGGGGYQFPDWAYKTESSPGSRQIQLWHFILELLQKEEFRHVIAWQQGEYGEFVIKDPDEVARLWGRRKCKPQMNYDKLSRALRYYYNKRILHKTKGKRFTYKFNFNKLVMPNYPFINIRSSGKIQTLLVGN
Method in brief: as §1

[13] = target: ETV6 (Homo sapiens, UniProt P41212 1-452)
Chain of ETV6 (P41212 whole entry): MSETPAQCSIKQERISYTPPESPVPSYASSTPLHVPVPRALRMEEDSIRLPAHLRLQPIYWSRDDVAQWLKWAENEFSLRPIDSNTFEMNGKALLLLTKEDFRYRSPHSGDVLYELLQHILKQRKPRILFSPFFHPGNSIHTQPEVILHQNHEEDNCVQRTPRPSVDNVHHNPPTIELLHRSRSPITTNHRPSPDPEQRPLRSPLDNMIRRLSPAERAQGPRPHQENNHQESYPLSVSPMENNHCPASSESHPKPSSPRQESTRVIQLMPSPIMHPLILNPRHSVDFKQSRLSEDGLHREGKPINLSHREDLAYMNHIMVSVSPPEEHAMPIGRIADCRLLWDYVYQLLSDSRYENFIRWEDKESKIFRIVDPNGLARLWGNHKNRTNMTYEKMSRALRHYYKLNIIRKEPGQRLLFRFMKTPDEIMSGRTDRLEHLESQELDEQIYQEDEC
Method in brief: as §1

[14] = target: T10, ERG (Homo sapiens, UniProt P11308 1-479)
T10 sequence: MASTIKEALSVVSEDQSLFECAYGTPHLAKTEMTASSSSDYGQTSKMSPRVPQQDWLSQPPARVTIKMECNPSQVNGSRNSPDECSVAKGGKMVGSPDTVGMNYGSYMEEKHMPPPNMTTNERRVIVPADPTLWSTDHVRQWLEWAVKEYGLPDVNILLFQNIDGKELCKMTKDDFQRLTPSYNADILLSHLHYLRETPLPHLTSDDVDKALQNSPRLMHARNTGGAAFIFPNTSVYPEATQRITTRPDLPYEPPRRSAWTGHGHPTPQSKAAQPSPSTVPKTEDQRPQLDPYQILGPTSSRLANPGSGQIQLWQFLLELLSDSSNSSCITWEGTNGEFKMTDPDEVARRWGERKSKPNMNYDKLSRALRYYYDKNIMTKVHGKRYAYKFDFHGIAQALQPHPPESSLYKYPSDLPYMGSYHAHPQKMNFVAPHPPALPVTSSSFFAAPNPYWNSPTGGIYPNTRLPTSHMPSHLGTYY
Method in brief: as §1

[15] = target: T11, EHF (Homo sapiens, UniProt Q9NZC4 1-300)
T11 sequence: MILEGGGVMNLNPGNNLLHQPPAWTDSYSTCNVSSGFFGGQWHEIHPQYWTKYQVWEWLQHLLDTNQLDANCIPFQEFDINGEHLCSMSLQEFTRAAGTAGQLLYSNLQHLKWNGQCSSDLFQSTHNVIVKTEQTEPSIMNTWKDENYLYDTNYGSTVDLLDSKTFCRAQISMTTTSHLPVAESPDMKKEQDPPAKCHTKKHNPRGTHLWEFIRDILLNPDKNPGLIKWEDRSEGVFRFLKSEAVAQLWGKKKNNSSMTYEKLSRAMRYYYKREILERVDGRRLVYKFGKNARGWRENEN
Method in brief: as §1

[16] = target: T12, ETV7 (Homo sapiens, UniProt Q9Y603 1-341)
T12 sequence: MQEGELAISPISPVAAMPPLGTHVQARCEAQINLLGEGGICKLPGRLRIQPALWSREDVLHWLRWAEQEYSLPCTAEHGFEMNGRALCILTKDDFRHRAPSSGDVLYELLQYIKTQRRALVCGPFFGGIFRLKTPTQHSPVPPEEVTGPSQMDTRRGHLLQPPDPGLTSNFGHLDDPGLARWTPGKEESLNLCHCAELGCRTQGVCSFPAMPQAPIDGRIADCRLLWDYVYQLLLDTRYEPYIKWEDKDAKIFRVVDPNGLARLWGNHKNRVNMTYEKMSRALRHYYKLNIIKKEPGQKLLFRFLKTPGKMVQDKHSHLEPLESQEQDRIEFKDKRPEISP
Method in brief: as §1

Sequence	binding signal [1]	binding signal [2]	binding signal [3]	binding signal [4]	binding signal [5]	binding signal [6]	binding signal [7]	binding signal [8]	binding signal [9]	binding signal [10]	binding signal [11]	binding signal [12]	binding signal [13]	binding signal [14]	binding signal [15]	binding signal [16]
GATCAA	1.01 fold enrichment (6-mer frequency, TF over GST control)	1.16 fold enrichment (6-mer frequency, TF over GST control)	1.04 fold enrichment (6-mer frequency, TF over GST control)	1.03 fold enrichment (6-mer frequency, TF over GST control)	1.09 fold enrichment (6-mer frequency, TF over GST control)	1.05 fold enrichment (6-mer frequency, TF over GST control)	1.19 fold enrichment (6-mer frequency, TF over GST control)	1.04 fold enrichment (6-mer frequency, TF over GST control)	1.02 fold enrichment (6-mer frequency, TF over GST control)	1.1 fold enrichment (6-mer frequency, TF over GST control)	1.04 fold enrichment (6-mer frequency, TF over GST control)	1.01 fold enrichment (6-mer frequency, TF over GST control)	1.07 fold enrichment (6-mer frequency, TF over GST control)			
TCTAGA	1.05 fold enrichment (6-mer frequency, TF over GST control)	1.02 fold enrichment (6-mer frequency, TF over GST control)	1 fold enrichment (6-mer frequency, TF over GST control)		1.18 fold enrichment (6-mer frequency, TF over GST control)	1.05 fold enrichment (6-mer frequency, TF over GST control)		1.02 fold enrichment (6-mer frequency, TF over GST control)	1.03 fold enrichment (6-mer frequency, TF over GST control)	1.03 fold enrichment (6-mer frequency, TF over GST control)	1.05 fold enrichment (6-mer frequency, TF over GST control)	1.04 fold enrichment (6-mer frequency, TF over GST control)		1 fold enrichment (6-mer frequency, TF over GST control)	1.11 fold enrichment (6-mer frequency, TF over GST control)	1.03 fold enrichment (6-mer frequency, TF over GST control)
